# Test results from publication PMC11062922 (Nature Chemical Biology, 2023).
# Where two headings read alike, the source gives them in different places.
# Assays:
# Parameters in all cases: species or system human, MV4-11 + K-562 + COLO205 + SK-N-BE2 + OVCAR-8
# IKBKE = conditions: read-out: apparent Kd, n = 1
# MAP4K3 = conditions: read-out: apparent Kd, n = 1
# RPS6KA1 = conditions: read-out: apparent Kd, n = 1
# SLK = conditions: read-out: apparent Kd, n = 1
# TEC = conditions: read-out: apparent Kd, n = 1
# TGFBR1 = conditions: read-out: apparent Kd, n = 1
# DDR1 = conditions: read-out: apparent Kd, n = 1
# TAOK1 = conditions: read-out: apparent Kd, n = 1
# MAP4K2 = conditions: read-out: apparent Kd, n = 1
# CDK10 = conditions: read-out: apparent Kd, n = 1
# MAP4K5 = conditions: read-out: apparent Kd, compound concentrations: 100 nM and 1000 nM (sheet 'Samples'), n = 1
# NEK9 = conditions: read-out: apparent Kd, n = 1
# ACVR1 = conditions: read-out: apparent Kd, compound concentrations: 100 nM and 1000 nM (sheet 'Samples'), n = 1
# AKT3 = conditions: read-out: apparent Kd, n = 1
# TP53RK = conditions: read-out: apparent Kd, compound concentrations: 100 nM and 1000 nM (sheet 'Samples'), n = 1
# AKT2 = conditions: read-out: apparent Kd, compound concentrations: 100 nM and 1000 nM (sheet 'Samples'), n = 1
# PIK3C2A = conditions: read-out: apparent Kd, compound concentrations: 100 nM and 1000 nM (sheet 'Samples'), n = 1
# PIK3C3 = conditions: read-out: apparent Kd, n = 1
# STK11 = conditions: read-out: apparent Kd, compound concentrations: 100 nM and 1000 nM (sheet 'Samples'), n = 1
# MAP2K2 = conditions: read-out: apparent Kd, compound concentrations: 100 nM and 1000 nM (sheet 'Samples'), n = 1
# [1] = compound concentrations:100 nM and 1000 nM (sheet 'Samples')
compound,measurement,setting,value
CNC(=O)c1ccccc1Nc1nc(Nc2ccc(N3CCOCC3)cc2)ncc1Cl.Cl [GSK1576028A],potency estimated from few doses,IKBKE; [1],1540 nM
same,potency estimated from few doses,MAP4K3; [1],1670 nM
same,potency estimated from few doses,RPS6KA1; [1],683 nM
same,potency estimated from few doses,SLK; [1],1120 nM
same,potency estimated from few doses,TEC; [1],57.7 nM
same,potency estimated from few doses,TGFBR1; [1],780 nM
CN1C[C@@H]2Cn3c(c(C4=C(c5cn(C)c6ccccc56)C(=O)NC4=O)c4ccccc43)C[C@H]2C1.Cl [RO0320234-001],potency estimated from few doses,DDR1; [1],1520 nM
same,potency estimated from few doses,TAOK1; [1],1350 nM
same,potency estimated from few doses,TEC; [1],1190 nM
CCOC(=O)N1CCC(n2cnc(-c3ccc(F)cc3)c2-c2ccnc(N)n2)CC1 [SB-219952],potency estimated from few doses,"DDR1; compound concentrations: 100 nM and 1000 nM (sheet 'Samples'), CATDS: 1.23341339187386E-2",531 nM
same,potency estimated from few doses,"TEC; compound concentrations: 100 nM and 1000 nM (sheet 'Samples'), CATDS: 8.8843344260598894E-3",1200 nM
Cc1cccc(-c2nc(Nc3ccncc3)c3sccc3n2)n1 [GW869641X],potency estimated from few doses,MAP4K2; [1],669 nM
Cc1cccc(Nc2nc(N[C@H]3CCCC[C@H]3N)ncc2C(N)=O)c1.Cl [GSK986310C],potency estimated from few doses,MAP4K2; [1],2080 nM
CC(C)N1CCC(n2cnc(-c3ccc(F)cc3)c2-c2ccnc(N)n2)CC1 [SB-223132],potency estimated from few doses,DDR1; [1],928 nM
COc1ccc(Nc2ncc(C#N)c(Nc3ccccc3C(N)=O)n2)cc1N1CCN(C)CC1.Cl [GSK1558669A],potency estimated from few doses,"CDK10; compound concentrations: 100 nM and 1000 nM (sheet 'Samples'), CATDS: 6.1619993305959599E-3",1450 nM
same,potency estimated from few doses,"DDR1; compound concentrations: 100 nM and 1000 nM (sheet 'Samples'), CATDS: 8.5132006877523293E-3",319 nM
same,potency estimated from few doses,"IKBKE; compound concentrations: 100 nM and 1000 nM (sheet 'Samples'), CATDS: 7.4158435365071704E-3",548 nM
same,potency estimated from few doses,"MAP4K3; compound concentrations: 100 nM and 1000 nM (sheet 'Samples'), CATDS: 1.16453060646116E-2",123 nM
same,potency estimated from few doses,MAP4K5; CATDS: 7.4217938627351198E-3,546 nM
same,potency estimated from few doses,"NEK9; compound concentrations: 100 nM and 1000 nM (sheet 'Samples'), CATDS: 1.04770728264292E-2",164 nM
same,potency estimated from few doses,"RPS6KA1; compound concentrations: 100 nM and 1000 nM (sheet 'Samples'), CATDS: 1.0869541528388701E-2",148 nM
same,potency estimated from few doses,"SLK; compound concentrations: 100 nM and 1000 nM (sheet 'Samples'), CATDS: 1.35175429318502E-2",84.7 nM
O=C1N=C(NCCc2ccc(Cl)cc2)S/C1=C\c1ccc2ncccc2c1 [RO4498479-000],potency estimated from few doses,ACVR1; CATDS: 7.5426922392671601E-3,1230 nM
same,potency estimated from few doses,"AKT3; compound concentrations: 100 nM and 1000 nM (sheet 'Samples'), CATDS: 7.4016289423583202E-3",1320 nM
same,potency estimated from few doses,"DDR1; compound concentrations: 100 nM and 1000 nM (sheet 'Samples'), CATDS: 7.1142371440619002E-3",1530 nM
same,potency estimated from few doses,"RPS6KA1; compound concentrations: 100 nM and 1000 nM (sheet 'Samples'), CATDS: 6.6850452112440202E-3",2010 nM
same,potency estimated from few doses,"TEC; compound concentrations: 100 nM and 1000 nM (sheet 'Samples'), CATDS: 9.3913889163932396E-3",646 nM
CONC1=NC(=O)/C(=C/c2ccc3ncccc3c2)S1 [RO4613269-000],potency estimated from few doses,TP53RK; CATDS: 0.12819898124354101,2200 nM
Cc1ccc2c(-c3ccncc3)c(-c3ccc(F)cc3)nn2c1.Cl [GW461484A],potency estimated from few doses,CDK10; [1],1410 nM
Cc1ccc(Nc2ccnc(Nc3ccc4c(c3)CS(=O)(=O)C4)n2)cc1O.Cl [GW579362A],potency estimated from few doses,ACVR1; CATDS: 3.1800553905839801E-2,1030 nM
same,potency estimated from few doses,"CDK10; compound concentrations: 100 nM and 1000 nM (sheet 'Samples'), CATDS: 3.9153038455417302E-2",602 nM
O=C1NC(=O)C(N2CCc3ccccc32)=C1c1ccccc1Cl [SB-373598],potency estimated from few doses,TEC; [1],904 nM
CCn1c(-c2nonc2N)nc2c(C#CC(C)(C)O)nc(CN3CCCC3)cc21 [GSK1000163A],potency estimated from few doses,"AKT3; compound concentrations: 100 nM and 1000 nM (sheet 'Samples'), CATDS: 0.185643756681795",1430 nM
Cn1ncc2c(N)ncnc21 [SKF-18267],potency estimated from few doses,ACVR1; CATDS: 5.7443356978904197E-3,627 nM
same,potency estimated from few doses,AKT2; CATDS: 5.1088836681336602E-3,780 nM
same,potency estimated from few doses,"DDR1; compound concentrations: 100 nM and 1000 nM (sheet 'Samples'), CATDS: 4.82198778497934E-3",876 nM
same,potency estimated from few doses,"IKBKE; compound concentrations: 100 nM and 1000 nM (sheet 'Samples'), CATDS: 4.4054249402622498E-3",1060 nM
same,potency estimated from few doses,"MAP4K2; compound concentrations: 100 nM and 1000 nM (sheet 'Samples'), CATDS: 4.7977079984097802E-3",885 nM
same,potency estimated from few doses,"MAP4K3; compound concentrations: 100 nM and 1000 nM (sheet 'Samples'), CATDS: 3.8804201859816102E-3",1450 nM
same,potency estimated from few doses,MAP4K5; CATDS: 3.7006195337176699E-3,1650 nM
same,potency estimated from few doses,"NEK9; compound concentrations: 100 nM and 1000 nM (sheet 'Samples'), CATDS: 5.3187042778019703E-3",722 nM
same,potency estimated from few doses,PIK3C2A; CATDS: 5.9586884702388498E-3,587 nM
same,potency estimated from few doses,"PIK3C3; compound concentrations: 100 nM and 1000 nM (sheet 'Samples'), CATDS: 6.1778157574045199E-3",552 nM
same,potency estimated from few doses,"RPS6KA1; compound concentrations: 100 nM and 1000 nM (sheet 'Samples'), CATDS: 4.0621123256608799E-3",1290 nM
same,potency estimated from few doses,"SLK; compound concentrations: 100 nM and 1000 nM (sheet 'Samples'), CATDS: 4.0721330084515098E-3",1280 nM
same,potency estimated from few doses,STK11; CATDS: 3.27350856558018E-3,2430 nM
same,potency estimated from few doses,"TAOK1; compound concentrations: 100 nM and 1000 nM (sheet 'Samples'), CATDS: 4.9523162341794302E-3",830 nM
same,potency estimated from few doses,"TEC; compound concentrations: 100 nM and 1000 nM (sheet 'Samples'), CATDS: 5.5600102138742497E-3",665 nM
same,potency estimated from few doses,"TGFBR1; compound concentrations: 100 nM and 1000 nM (sheet 'Samples'), CATDS: 5.0317884305657503E-3",804 nM
same,potency estimated from few doses,TP53RK; CATDS: 3.61485371112703E-3,1760 nM
Cl.ON=C1CCc2cc(-c3nc(C4CCNCC4)[nH]c3-c3ccncc3)ccc21 [SB-614067-R],potency estimated from few doses,TGFBR1; [1],1170 nM
COc1cccc2c(-c3ccncc3)c(-c3ccc(F)cc3)nn12 [GW468513X],potency estimated from few doses,"TGFBR1; compound concentrations: 100 nM and 1000 nM (sheet 'Samples'), CATDS: 4.1244315663660498E-2",1080 nM
Fc1ccc(-c2c(-c3ccncc3)[nH]c3cccnc23)cc1 [RO1153853-000],potency estimated from few doses,"TGFBR1; compound concentrations: 100 nM and 1000 nM (sheet 'Samples'), CATDS: 5.3195917052411702E-2",1310 nM
CCn1c(-c2nonc2N)nc2c(-c3ccccc3)ncc(OCCCN)c21.CCn1c(-c2nonc2N)nc2c(-c3ccccc3)ncc(OCCCN)c21.O=C(O)C(F)(F)F.O=C(O)C(F)(F)F [GSK260205A],potency estimated from few doses,AKT2; CATDS: 4.8057080770149398E-2,339 nM
COc1ccc(-c2cc3c(N)ncnc3o2)cc1 [GW642138X],potency estimated from few doses,MAP2K2; CATDS: 0.100903208593323,1800 nM
O=C(O)C(F)(F)F.O=c1[nH]ccc2nc(N[C@@H]3CCNC3)nc(Nc3ccc4c(c3)S(=O)(=O)CC4)c12 [GSK2181306A],potency estimated from few doses,"CDK10; compound concentrations: 100 nM and 1000 nM (sheet 'Samples'), CATDS: 1.0545767640912401E-2",729 nM
same,potency estimated from few doses,MAP2K2; CATDS: 8.3394959268462601E-3,1620 nM
same,potency estimated from few doses,"MAP4K2; compound concentrations: 100 nM and 1000 nM (sheet 'Samples'), CATDS: 2.4699396499264999E-2",121 nM
same,potency estimated from few doses,"MAP4K3; compound concentrations: 100 nM and 1000 nM (sheet 'Samples'), CATDS: 1.12434649854769E-2",612 nM
same,potency estimated from few doses,MAP4K5; CATDS: 1.5726732073661799E-2,283 nM
same,potency estimated from few doses,"RPS6KA1; compound concentrations: 100 nM and 1000 nM (sheet 'Samples'), CATDS: 8.5840482500919892E-3",1440 nM
same,potency estimated from few doses,"SLK; compound concentrations: 100 nM and 1000 nM (sheet 'Samples'), CATDS: 1.8680668627662898E-2",201 nM
same,potency estimated from few doses,STK11; CATDS: 1.6673452289140401E-2,251 nM
Cc1cccc(Nc2nc(N[C@H]3CCNC3)ncc2C(N)=O)c1.Cl [GSK2197149A],potency estimated from few doses,PIK3C3; [1],1110 nM
CC(C)Oc1ccc2c(-c3ccnc(Nc4ccc(N5CCN(C)CC5)cc4)n3)cnn2n1 [GW696155X],potency estimated from few doses,IKBKE; [1],343 nM
same,potency estimated from few doses,NEK9; [1],26 nM
same,potency estimated from few doses,TAOK1; [1],1580 nM
CS(=O)(=O)CCn1c(=O)c(Oc2ccc(F)cc2F)cc2cnc(NC3CCOCC3)nc21 [RO5027956-000],potency estimated from few doses,AKT3; [1],2170 nM
CCn1c(-c2cccnc2O)nc2cnccc21 [SB-736715],potency estimated from few doses,AKT2; CATDS: 1.4638911444233901E-2,1360 nM
same,potency estimated from few doses,"IKBKE; compound concentrations: 100 nM and 1000 nM (sheet 'Samples'), CATDS: 1.31503893194051E-2",1730 nM
same,potency estimated from few doses,MAP2K2; CATDS: 1.1967755653937401E-2,2210 nM
same,potency estimated from few doses,"MAP4K3; compound concentrations: 100 nM and 1000 nM (sheet 'Samples'), CATDS: 1.18582584558427E-2",2260 nM
same,potency estimated from few doses,PIK3C2A; CATDS: 1.67467583314573E-2,1040 nM
same,potency estimated from few doses,"PIK3C3; compound concentrations: 100 nM and 1000 nM (sheet 'Samples'), CATDS: 1.55952310039979E-2",1190 nM
same,potency estimated from few doses,STK11; CATDS: 1.3793469415990099E-2,1550 nM
same,potency estimated from few doses,"TEC; compound concentrations: 100 nM and 1000 nM (sheet 'Samples'), CATDS: 1.49433127144414E-2",1300 nM
same,potency estimated from few doses,TP53RK; CATDS: 1.2573959142924701E-2,1940 nM
